Bioassay records (PubChem)
A selection: hits, their analogues and other compounds. The true share with any hit is near 2.2%.
Mm-Cpn inhibitor: blocks the Methanococcus maripaludis chaperonin Mm-Cpn. AID 504842. 0.031% of 330,000 active. purified Mm-Cpn ATPase, ADP Transcreener TR-FRET. Potency, µM (series often up to 76.9 µM), inactives show at the highest dose activity, negative = inhibition, actives largely listed as inhibitors; further: potency means the concentration at half of the fitted maximal effect; on the % scale 0 is the no-effect control and ±100 the full control effect; nearly all actives have a fitted effect of over 80% in size
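Purified archaeal chaperonin (25 nM final) was preincubated with compound for 10 min at 37°C, then ATP (10 uM final) was added for 30 min at 37°C in Tris pH 7.4/KCl/MgCl2/DTT buffer. ADP was quantified by HTRF Transcreener TR-FRET.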
CCT modulator: modulators of cytosolic chaperonin (CCT/TRiC) activity; activity change, % (no concentration beside the values), hits read low; purified chaperonin ATPase assay, HTRF ADP detection, 30 min; 0.3% of 360,000 active; AID 651819; in the data active means activity change below about -30%; further: on the % scale 0 is the no-effect control and ±100 the full control effect
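ATPase activity: ADP formed was measured by HTRF Transcreener (665/615 nm ratio) after 30 min at 37 deg C with 10 uM ATP. Compounds screened at one 76 uM concentration against 40 or 20 nM TRiC in Tris pH 7.4/KCl/MgCl2/DTT buffer.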
uPA surface inh: cell surface uPA generation inhibition | cell surface uPA generation assay, qHTS | Potency, µM (titrated, usually from 38.3 µM), for inactives: at the highest dose activity change, negative = inhibition, hits mostly inhibitors | 0.31% of 330,000 active | AID 540303; active means well fitted inhibition curve with a large enough effect; inconclusive means small, poorly fitted or top-dose-only effect; inactive means no such curve, though single readings can be large or run the other way; tested in mouse RAW 264.7 cells; further: potency means the concentration at half of the fitted maximal effect; on the % scale 0 is the no-effect control and ±100 the full control effect; nearly all actives have a fitted effect of over 55% in size
GLP1R inv ag: inverse agonists of human GLP-1 receptor; 1.6% of 410,000 active; Potency, µM (series often up to 38.3 µM), for the others: at the top dose activity change, negative = inhibition, actives largely listed as inhibitors; HEK293 GLP-1R CRE-luciferase, luminescence, 24 h; GLP-1R form is constitutively active; P43220; further: potency means the concentration at half of the fitted maximal effect; on the % scale 0 is the no-effect control and ±100 the full control effect; nearly all actives have a fitted effect of over 55% in size
Target sequence (P43220 whole entry, looked up): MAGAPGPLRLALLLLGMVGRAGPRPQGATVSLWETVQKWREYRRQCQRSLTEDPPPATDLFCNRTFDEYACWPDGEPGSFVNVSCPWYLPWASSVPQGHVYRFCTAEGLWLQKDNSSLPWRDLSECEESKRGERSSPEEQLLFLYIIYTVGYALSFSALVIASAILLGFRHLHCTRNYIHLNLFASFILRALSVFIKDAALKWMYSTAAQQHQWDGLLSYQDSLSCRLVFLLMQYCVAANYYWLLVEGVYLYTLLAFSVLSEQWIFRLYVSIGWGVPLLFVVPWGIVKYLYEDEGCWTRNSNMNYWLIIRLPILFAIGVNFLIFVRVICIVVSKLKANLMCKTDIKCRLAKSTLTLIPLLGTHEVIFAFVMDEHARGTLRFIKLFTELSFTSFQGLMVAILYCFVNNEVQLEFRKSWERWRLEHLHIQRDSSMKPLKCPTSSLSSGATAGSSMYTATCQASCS
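Readout was luciferase luminescence, measured 12 min after detection reagent at room temperature. Beforehand, GLP-1R reporter HEK293 cells had sat 12 h, then received compounds for 24 hr at 37 deg C.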
GLP-1R agonist: GLP-1 receptor (human) agonism; P43220; HEK293 GLP-1R CRE-luciferase, luminescence, 4-6 h; cells express a hypersensitive GLP-1R form; Potency, µM (doses to about 45.6 µM), without a hit: at the highest dose activation, hits mostly activators; 0.007% of 380,000 active; further: potency means the concentration at half of the fitted maximal effect; % of control where 0% means no effect
HEK293 tox: cytotoxicity counter-screen for GLP-1 receptor inverse agonists; HEK293 cAMP-luciferase reporter cells, luminescence, 24 h; Potency, µM (series often up to 38.3 µM), for the others: top-dose activity change, negative = inhibition, actives largely listed as inhibitors; 0.13% of 410,000 active; AID 624418;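 further: loss of luciferase light is scored as toxicity; potency means the concentration at half of the fitted maximal effect; on the % scale 0 is the no-effect control and ±100 the full control effect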
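Here, cytotoxicity is scored as loss of luminescence. The MLSMR collection was tested on cells seeded in medium containing 10% Nu serum, with a 24 hr compound exposure preceded by 12 hours of culture.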
An asterisk follows results filed as active; u = inconclusive; x = not tested or not shown. Unless noted, the call rests on the fitted dose curve; in most records, active means well fitted curve in the direction sought with a large enough effect; inconclusive means small, poorly fitted or top-dose-only effect, or another doubt; inactive means no such curve, though single readings can be large; an effect the other way counts as inactive or inconclusive.

SMILES	Mm-Cpn inhibitor	CCT modulator	uPA surface inh	GLP1R inv ag	GLP-1R agonist	HEK293 tox
CC(C)(C)N(Cc1ccccc1)C(=O)c1cc2ccccc2o1	1.0%	-1.1	-24.2%	2.24µM*	5.0%	-0.7%
CCc1nn2c(=O)cc(COC(=O)c3ccc(NC(=O)c4cccs4)cc3)nc2s1	x	x	x	9.1%	x	3.1%
N=c1n(CCN2CCCCC2)c2ccccc2n1CC(=O)c1ccc(Cl)c(Cl)c1	-0.5%	-1.2	-5.2%	5.62µM*	11.3%	u
COc1cccc(OCCn2cccc2/C=C2/C(=N)N3OC(C)=CC3=NC2=O)c1	-1.3%	-1.4	9.7%	15.3%	0.6%	2.2%
Nc1nc(N=Nc2ccc(O)cc2)cc(=O)[nH]1	x	-1.7	x	-8.5%	0.7%	10µM*
COc1ccccc1-c1oc2ccccc2c1C#CC(C)(C)O	-7.6%	0.4	-4.5%	10µM*	14.5%	6.1%
O=C(O)CSc1nnc(COc2ccccc2)n1-c1ccccc1	1.8%	-1.6	3.7%	7.4%	-4.1%	-20.9%
NC(=O)N/N=C/c1ccc2cccc(OCc3ccccc3)c2n1	-7.4%	2.5	-5.7%	49.3%	18.7%	2.4%
c1ccc2nc(-c3nc4ccccc4[nH]3)ccc2c1	-3.4%	0.2	-20.5%	10µM*	-22.2%	-2.2%
CCCCC(=O)N(C)c1c(CC)nc2c(OCc3ccccc3C)cccn12	x	0.6	x	11.2µM*	9.4%	5.9%
CCOC(=O)c1ccc(NC(=S)Nc2ccccn2)cc1	-5.1%	-3.2	-2.4%	u	0.6%	5.62µM*
S=C(NCc1ccccc1)NCc1ccc(CNC(=S)NCc2ccccc2)cc1	-2.7%	-0.7	7.0%	-30.3%	-1.2%	2.6%
Cc1ccc(OCc2cc(C(=O)NC(C)Cc3cnccn3)no2)cc1C (centres undefined)	3.4%	-1.7	-1.2%	-29.9%	-1.6%	6.3%
Cc1ccccc1NC(=S)N(CCc1c(C)[nH]c2ccc(F)cc12)Cc1cccnc1	-3.7%	0.3	11.4%	u	21.4%	-4.2%
CCOc1ccc(-c2c(C(=O)N/N=C/c3cccs3)nnn2-c2nonc2N)cc1	-1.1%	-0.9	3.1%	-29.8%	-0.1%	-21.2%
CN(C)CCNC(=O)C(=O)NCC(c1cccnc1)N1CCN(c2ccccc2)CC1 (centres undefined)	x	x	x	-3.4%	x	1.4%
COc1ccc(Cl)cc1NC(=O)CN(C)C(=O)c1sc2ccccc2c1Cl	-17.5%	1.5	-27.2%	5.62µM*	20.8%	-32.8%
COc1ccccc1CNC(=O)CCC1N=C2c3ccccc3N=C(SCC(=O)Nc3ccc(N(C)C)cc3)N2C1=O (centres undefined)	x	x	x	0.3%	x	8.9%
CCc1nn2c(=O)cc(COC(=O)CNC(=O)c3ccccc3)nc2s1	x	x	x	6.6%	x	4.5%
CCCSCCCNC(=O)c1ccc2c(c1)sc1nc(-c3ccc(OCC)cc3)cn12	x	x	x	14.3%	x	0.0%
Cc1ccc(S(=O)(=O)N2CCN(C(=O)CSc3ccc(F)cc3)CC2)cc1	2.6%	3.0	-2.0%	10.3%	17.6%	6.3%
Fc1ccc(Cc2cn3cc(-c4ccccc4)nc3s2)cc1	x	x	x	5.62µM*	-4.7%	-6.9%
Cc1ccsc1/C=N/Nc1nc(=O)[nH]nc1C	2.4%	1.2	-10.7%	3.55µM*	-0.3%	u
O=C(Cn1ncc(Cl)c(Cl)c1=O)c1ccc(Cl)cc1	-4.7%	-1.3	-6.9%	-82.3%	-17.4%	10µM*
O=C(CC1NCCNC1=O)Nc1ccccc1F (centres undefined)	x	x	x	16.7%	-0.8%	3.6%
SMILES	Mm-Cpn inhibitor	CCT modulator	uPA surface inh	GLP1R inv ag	GLP-1R agonist	HEK293 tox
CC1Cc2cc(/C(O)=C3/C(=O)C(=O)N(Cc4cccnc4)C3c3cccc(O)c3)ccc2O1 (centres undefined)	1.0%	-78.8*	-3.5%	15.4%	-1.8%	-4.8%
O=C(Cc1cccc2ccccc12)NC(NC(=S)Nc1ccccc1Cl)C(Cl)(Cl)Cl (centres undefined)	-15.5%	1.8	-4.7%	4.47µM*	-15.8%	-17.1%
Cc1ccc(Cl)cc1N1CCN(C(=O)C2CCN(c3nnc(-n4cccc4)s3)CC2)CC1	0.1%	-2.5	-10.1%	3.55µM*	-1.3%	-6.0%
Cc1ccc(Sc2c(C=O)c3ccccc3n2C)cc1	-19.0%	-0.2	-1.6%	5.62µM*	-22.4%	u
CNC(=S)N/N=C(\C)c1ccc(C)c(C)c1	-0.5%	-1.0	-5.7%	3.55µM*	11.6%	u
Cc1ccc(C)c(N/C(N)=N/c2nc(C)cc(C)n2)c1	1.5%	1.7	-7.0%	8.91µM*	-30.1%	u
CCS(=O)(=O)N1CC(=O)N(c2ccc(Cl)cc2C)C(C)(C(=O)NC2CCCCCC2)C1 (centres undefined)	x	x	x	11.5%	x	21.0%
O=C(Cn1cc(C(F)(F)F)ccc1=O)N/N=C/c1ccc(O)cc1	3.6%	-39.0*	-3.9%	0.0%	-1.4%	-0.8%
Cc1cc([N+](=O)[O-])c2ccccc2c1NS(=O)(=O)c1ccccc1	x	-2.4	-3.0%	10µM*	12.5%	-3.7%
OC(C#Cc1ccccc1)(c1ccccc1)c1ccccc1	x	-0.5	-5.7%	4.47µM*	14.5%	u
C[C@H](CO)N1C[C@H](C)[C@@H](CN(C)C(=O)Nc2ccc(C(F)(F)F)cc2)Oc2c(NC(=O)Nc3ccc(C(F)(F)F)cc3)cccc2C1=O	0.7%	-0.6	u	11.2µM*	-11.3%	u
CN(C)CCCN1C(=O)c2cccc3cccc(c23)C1=O	0.2%	-1.1	-8.9%	-16.4%	-8.8%	u
COC(=O)CNC(c1ccccc1)c1cc(Cl)ccc1NC(=O)c1cccc(Cl)c1 (centres undefined)	-3.7%	-0.8	u	10µM*	-18.1%	-9.2%
CCOc1ccc(OCC)c(NC(=O)CN2CCN(c3cc(C)ccc3C)CC2)c1	-3.8%	-4.8	16.4%	12.6µM*	0.1%	u
CCCCN(CC)CCNC(=O)C1CCN(c2nnc(C)c3c(C)n(-c4ccc(C)cc4)nc23)CC1	x	x	x	10µM*	x	u
COc1cc(NC(=O)CCn2c(-c3ccccc3)cc(C(C)=O)c2C)cc(OC)c1	x	x	x	-19.3%	x	-3.7%
CC(C(=O)Nc1cccnc1)c1ccc([N+](=O)[O-])cc1 (centres undefined)	u	-0.5	0.5%	17.4%	9.2%	5.6%
COc1ccccc1C1/C(=C(\O)c2ccc3c(c2)OCCO3)C(=O)C(=O)N1Cc1cccnc1 (centres undefined)	-7.5%	-4.8	18.6%	3.8%	-4.0%	2.7%
COc1cccc(NC(=O)Cn2c(=O)n(-c3ccccc3)c(=O)c3ccc(C(=O)NCc4ccc5c(c4)OCO5)cc32)c1	x	x	x	-13.9%	3.7%	2.9%
O=C(CSc1nc2c([nH]c3ccccc32)c(=O)n1-c1ccccc1F)Nc1cccc(C(F)(F)F)c1	x	x	x	11.2µM*	3.0%	-22.3%
